Results published in PubChem BioAssay.
Activity calls are given as the source filed them.

Key:
[1] = E. coli DRC41 culture turbidity changes, primary screen, E. coli filamentation inducer project, strain DRC41, OD650, 48 h (AID 1152);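 also: E. coli MC1000 strain DRC41 lacking acrAB efflux pump and sulA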; details: E. coli DRC41 (acrAB sulA), higher = more signal, called active from +8 up or from −8 down
[2] = small-molecule binders of probe aLefty1, primary screen, biochemical, small-molecule microarray, 635/667 nm fluorescence (AID 1153); details: higher = more signal;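 also: score merges spot fluorescence with signal-to-noise ratio from the scanned slide images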
[3] = PSAC antagonists in infected red cells, primary screen, cell-based, P. falciparum Indochina, OD700, 1 h (AID 1154); details: P. falciparum Indochina infected RBC osmotic lysis, higher = more signal, called active from +8 up or from −8 down
[4] = PSAC antagonists in infected red cells, primary screen, cell-based, P. falciparum Indochina, OD700, 2 h (AID 1155);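 also: lysis reports solute entry through the parasite surface anion channel PSAC; channel blockers reduce lysis of infected cells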; details: P. falciparum Indochina infected erythrocytes, osmotic lysis OD700; higher = more signal, called active from +8 up or from −8 down
[5] = osmotic lysis modulators in infected erythrocytes, primary screen, PSAC antagonist project, cell-based, P. falciparum Indochina, OD700, 3 h (AID 1156); details: higher = more signal, called active from +8 up or from −8 down
[6] = PSAC antagonists in infected red cells, primary screen, cell-based, P. falciparum Indochina, OD700, 18 h (AID 1157); details: P. falciparum Indochina infected erythrocytes, osmotic lysis OD700, 18 h; higher = more signal, called active from +8 up or from −8 down
[7] = modulators of S6 phosphorylation in cells, primary screen, cell-based, A549, cytoblot, luminescence, serum-stimulated (AID 1158); details: A549 phospho-S6 cytoblot, 5 h, higher = more signal;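 also: serum-stimulated A549 lung adenocarcinoma cells; signal is phosphorylated S6 detected by cytoblot immunostaining with HRP secondary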
[8] = target: NADPH oxidase 2 (Homo sapiens) (UniProt P04839); test: NOX2-dependent H2O2 signal modulators, primary screen, NOX inhibitor project, cell-based, HEK293-NOX2, PMA-stimulated, Amplex Red fluorescence (AID 1159); details: 45 min, higher = more signal, called active from +8 up or from −8 down; also: test concentration not given here
Chain of NADPH oxidase 2 (Homo sapiens) (P04839 whole entry, looked up): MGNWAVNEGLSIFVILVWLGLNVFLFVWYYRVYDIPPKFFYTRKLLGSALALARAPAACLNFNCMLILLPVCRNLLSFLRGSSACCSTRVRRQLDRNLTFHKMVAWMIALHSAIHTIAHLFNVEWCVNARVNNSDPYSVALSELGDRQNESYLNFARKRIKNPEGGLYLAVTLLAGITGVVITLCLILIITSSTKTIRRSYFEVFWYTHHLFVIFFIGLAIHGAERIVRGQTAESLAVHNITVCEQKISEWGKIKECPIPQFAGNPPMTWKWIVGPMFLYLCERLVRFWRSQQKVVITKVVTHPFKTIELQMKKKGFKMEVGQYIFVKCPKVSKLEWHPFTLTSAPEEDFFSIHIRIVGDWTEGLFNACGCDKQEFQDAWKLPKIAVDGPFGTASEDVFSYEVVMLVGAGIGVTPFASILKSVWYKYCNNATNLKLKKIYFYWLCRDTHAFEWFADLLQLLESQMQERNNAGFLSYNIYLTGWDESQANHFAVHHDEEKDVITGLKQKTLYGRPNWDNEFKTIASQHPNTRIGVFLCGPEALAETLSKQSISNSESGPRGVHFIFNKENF

[9] = target: NADPH oxidase 4 (Homo sapiens) (UniProt Q9NPH5); test: NOX4-dependent H2O2 signal modulators, primary screen, NOX inhibitor project, cell-based, HEK293-NOX4, tetracycline-induced, Amplex Red fluorescence (AID 1160); details: 45 min, higher = more signal, called active from +8 up or from −8 down
Chain of NADPH oxidase 4 (Homo sapiens) (Q9NPH5 whole entry, looked up): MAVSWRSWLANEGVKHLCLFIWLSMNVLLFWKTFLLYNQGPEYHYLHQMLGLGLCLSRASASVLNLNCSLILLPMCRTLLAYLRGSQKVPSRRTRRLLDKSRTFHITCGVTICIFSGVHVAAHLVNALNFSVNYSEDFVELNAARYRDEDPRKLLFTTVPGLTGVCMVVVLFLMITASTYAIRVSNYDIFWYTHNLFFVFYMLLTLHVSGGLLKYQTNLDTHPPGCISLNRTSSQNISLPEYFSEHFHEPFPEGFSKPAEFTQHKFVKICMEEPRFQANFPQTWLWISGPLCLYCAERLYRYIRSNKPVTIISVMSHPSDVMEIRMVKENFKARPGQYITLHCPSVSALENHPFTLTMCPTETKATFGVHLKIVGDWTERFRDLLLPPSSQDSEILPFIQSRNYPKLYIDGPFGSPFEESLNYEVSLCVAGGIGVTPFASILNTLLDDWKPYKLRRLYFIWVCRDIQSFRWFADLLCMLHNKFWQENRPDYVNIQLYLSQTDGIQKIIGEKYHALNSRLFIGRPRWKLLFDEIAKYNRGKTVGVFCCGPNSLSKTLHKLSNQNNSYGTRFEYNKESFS

[10] = target: NADPH oxidase 5 (Homo sapiens) (UniProt Q96PH1); test: NOX5-dependent H2O2 signal modulators, primary screen, NOX inhibitor project, cell-based, HEK293-NOX5, Amplex Red fluorescence (AID 1161); details: HEK293-NOX5, ionomycin, 45 min, higher = more signal
Chain of NADPH oxidase 5 (Homo sapiens) (Q96PH1 whole entry, looked up): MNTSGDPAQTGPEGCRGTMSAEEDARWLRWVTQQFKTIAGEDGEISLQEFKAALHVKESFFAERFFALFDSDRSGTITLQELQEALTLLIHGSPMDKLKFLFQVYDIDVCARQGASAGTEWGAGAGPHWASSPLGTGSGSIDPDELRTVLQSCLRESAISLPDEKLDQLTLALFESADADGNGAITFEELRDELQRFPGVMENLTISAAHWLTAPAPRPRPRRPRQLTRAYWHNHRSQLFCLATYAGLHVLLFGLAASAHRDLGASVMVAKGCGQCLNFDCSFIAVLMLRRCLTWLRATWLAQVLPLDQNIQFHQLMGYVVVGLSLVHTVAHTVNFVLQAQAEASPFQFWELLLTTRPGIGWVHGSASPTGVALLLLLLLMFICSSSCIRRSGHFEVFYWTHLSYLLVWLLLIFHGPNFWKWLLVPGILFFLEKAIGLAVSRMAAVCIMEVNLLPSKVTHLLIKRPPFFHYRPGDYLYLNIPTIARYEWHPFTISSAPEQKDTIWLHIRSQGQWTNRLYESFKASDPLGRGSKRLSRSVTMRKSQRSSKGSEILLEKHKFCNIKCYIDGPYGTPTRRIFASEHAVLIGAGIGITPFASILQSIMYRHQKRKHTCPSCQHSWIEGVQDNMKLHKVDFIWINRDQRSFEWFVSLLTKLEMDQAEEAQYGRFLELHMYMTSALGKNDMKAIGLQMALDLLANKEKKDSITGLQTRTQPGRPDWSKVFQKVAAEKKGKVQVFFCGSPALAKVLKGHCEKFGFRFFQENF

[11] = A549 cell viability effects, profiling panel, calcein-AM fluorescence, 48 h, basal (AID 1162); details: higher = more signal; also: test concentration not given here
[12] = adipocyte viability effects, profiling panel, cell-based, 3T3-L1 adipocytes, calcein-AM fluorescence, 48 h, basal (AID 1163); details: 3T3-L1 adipocytes viability, higher = more signal; also: test concentration not given here
[13] = HepG2 cell viability effects, profiling panel, calcein-AM fluorescence, 48 h, basal (AID 1164); details: higher = more signal; also: test concentration not given here
[14] = MM1S cell viability effects, profiling panel, calcein-AM fluorescence, 48 h, basal (AID 1165); details: higher = more signal;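 also: viability of MM1S multiple myeloma cells under basal unstimulated conditions; test concentration not given here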
[15] = basal RPMI8226 viability, no added stimulus, profiling panel, cell-based, calcein-AM fluorescence, 48 h, PK04 Diversity Set (AID 1166); details: RPMI8226 myeloma viability, higher = more signal;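 also: cells grown under basal conditions without added stimulus; test concentration not given here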
[16] = basal HepG2 mitochondrial membrane potential changes, profiling panel, cell-based, JC-1 fluorescence, 24 h, 100 nL compound (AID 1167); details: higher = more signal; also: test concentration not given here
[17] = basal 3T3-L1 adipocyte mitochondrial potential changes, profiling panel, cell-based, JC-1 fluorescence, 3T3-L1 adipocytes, 24 h, 100 nL compound (AID 1168); details: JC-1 mitochondrial fluorescence, higher = more signal, called active from +8 up or from −8 down; also: test concentration not given here
[18] = basal RPMI8226 mitochondrial membrane potential changes, profiling panel, cell-based, JC-1 fluorescence, 24 h, 100 nL compound (AID 1169); details: RPMI8226 myeloma, JC-1 mitochondrial potential fluorescence, higher = more signal; also: test concentration not given here
[19] = basal MM1S mitochondrial membrane potential changes, profiling panel, cell-based, JC-1 fluorescence, 24 h, 100 nL compound (AID 1170); details: higher = more signal; also: test concentration not given here
[20] = A549 lung cancer cell viability effects, profiling panel, resazurin fluorescence, 24 h, PK04 Diversity Set (AID 1171); details: higher = more signal, called active from +8 up or from −8 down; also: test concentration not given here

Structure (SMILES) | z-score [1] | composite z-score [2] | z-score [3] | z-score [4] | z-score [5] | z-score [6] | z-score [7] | z-score [8] | z-score [9] | z-score [10] | z-score [11] | z-score [12] | z-score [13] | z-score [14] | z-score [15] | z-score [16] | z-score [17] | z-score [18] | z-score [19] | z-score [20]
CC1CC/C=C\[C@H]2OC34C=CCN(C(C)C)C(=O)[C@H]3N(CCO)C(=O)[C@@H]4C2C(=O)O1 (stereo not given in full) | 0.904 (inactive) | -0.101 | 0.158 (inactive) | 0.22 (inactive) | -0.285 (inactive) | 0.112 (inactive) | 1.86 | 2.21 (inactive) | -0.785 (inactive) | 2.03 | 0.649 | 0.668 | -0.255 | 0.824 | -1.11 | 0.813 | 0.691 (inactive) | 0.021 | 1.65 | -0.969 (inactive)
COc1cc2c(cc1O)C(c1cccs1)N(Cc1cc3c(cc1Br)OCO3)CC2 (stereo not given) | -1.8 (inactive) | -0.566 | 10.2 (active) | 2.26 (inactive) | -1.06 (inactive) | 1.41 (inactive) | 0.0127 | -4.19 (inactive) | -2.38 (inactive) | -2.26 | -1.67 | -0.406 | -3.83 | -3.19 | -4.43 | -3.57 | -0.0381 (inactive) | -0.976 | -0.488 | -0.741 (inactive)
CCCCCCCCCCC(O)C1C=CC2C(=O)N(c3ccccc3)C(=O)C2N1Nc1ccc(C#N)cc1 (stereo not given) | -1.08 (inactive) | 0.571 | 6.7 (inactive) | 2.33 (inactive) | 0.0103 (inactive) | 2.3 (inactive) | -0.817 | -1.32 (inactive) | 0.0477 (inactive) | -0.266 | -2.09 | 0.0958 | -4.9 | -3.73 | -4.13 | -3.28 | -0.15 (inactive) | -0.939 | -0.469 | -0.186 (inactive)
